From ChEMBL document CHEMBL3988442, “University of Dundee, Small-Polar-MMV Screening Library” (2021)
In all, about 85,000 compounds went through this assay and about 440 (0.52%) showed an effect of 50% or more. Only a selection was taken, and strong results are over-represented in it overall.

Experiment: In vitro enzyme assay to detect hydrolysis of chlorophenol red-beta-D-[…] directly proportional to the number of Toxoplasma stably expressing beta-galactosidase
Type: functional, organism-based, Toxoplasma gondii
Set-up: scale not given: in the data most compounds retested in dose-response had high values

| SMILES | Percent Effect (50 µM) | Percent Effect (10 µM) |
| --- | --- | --- |
| CCC(C)C(=O)Nc1ccc(C(=O)N2CCCC2)cc1 (centres undefined) | -4.343% |  |
| NCCc1n[nH]c(=O)n1-c1ccc2c(c1)OCO2 | -0.07643% |  |
| O=C(O)C(F)(F)F.O=C1COC2(CCN(S(=O)(=O)C3CC3)CC2)CN1c1cccnc1 |  | 59.25% |
| CCn1ccnc1C1CCCN(CCC(N)=O)C1 (centres undefined) | 24% |  |
| CCCOc1ccc(Cl)cc1CNc1ncnc2oc(C)nc12 |  | 57.15% |
| Cc1nc(-c2ccc(NCCc3ccc(O)cc3)nc2)[nH]c(=O)c1C |  | 31.24% |
| COc1c(CNC2CCOc3c(Cl)cccc32)c(C(C)C)nn1C (centres undefined) |  | 50.26% |
| Cc1nn(C)c(C)c1CNC(=O)c1cc(NC(=O)C2CC2)n(C)n1 |  | 56.77% |
| CCc1nccn1CCCNC(=O)Cc1nonc1C | 3.782% |  |
| NC(=O)C1CCCN1C(=O)C1CCNCC1 (centres undefined) | -2.32% |  |
| CCn1nc(C)c2nnn(CC(=O)Nc3cccc(F)c3)c(=O)c21 |  | -2.626% |
| CCOc1ccc(S(=O)(=O)N(C)Cc2cnn(CC)c2)cc1 |  | 22.15% |
| Cn1ncc2c(N3CCC3)nc(-c3ccncc3)nc21 |  | -3.528% |
| CN(C)C(=O)c1ccc(Oc2ncccn2)cc1 | -3.725% |  |
| CC1CCCN(Cn2nccc2-c2cccnc2)C1 (centres undefined) | 7.827% |  |
| COCCOCC(=O)Nc1ccnn1-c1ccc(Cl)cc1 |  | 0.922% |
| Cc1cnc(CN2CC3(CCOC3)CCC2=O)cn1 (centres undefined) | -2.648% |  |
| Cc1ccc(-c2cc(C(F)(F)F)nc(N3CCOCC3)n2)s1 |  | -3.229% |
| O=C(Cn1cc(Br)ccc1=O)NCC1CCOC1 (centres undefined) | -15.74% |  |
| CCCc1nc(NCCCOCC)c2c(n1)c(C)nn2CC |  | 72.53% |

| SMILES | Percent Effect (50 µM) | Percent Effect (10 µM) |
| --- | --- | --- |
| CC(NC(=O)NCCOc1ccc(Cl)cc1)c1nncn1C (centres undefined) |  | 2.548% |
| Cc1nc(N2C[C@@H](CN3CCCCC3)[C@@H](CO)C2)c2sccc2n1 |  | -8.225% |
| CN(C)CC1CN(Cc2nc(-c3cccnc3)no2)CCO1 (centres undefined) |  | 12.35% |
| CCC(CC)NC(=O)CSc1nnc(N)n1C | -0.697% |  |
| CC(C)CC(C)(N)CO (centres undefined) | -4.909% |  |
| Cn1cc(CN(C(=O)c2ccc(O)c(Cl)c2)C2CC2)cn1 |  | -12.14% |
| CCOCCN1CCN(CC(C)O)CC1 (centres undefined) | -13.93% |  |
| Nc1ccnn1Cc1ccccn1 | -24.54% |  |
| Cc1cc(NCCCOC(C)C)c2nncn2n1 |  | 73.87% |
| CNc1ncc2c(n1)CN(Cc1ccc(Cl)cc1)C2=O |  | -51.17% |
| COCC(=O)N1CCCCCC1C1CCNCC1 (centres undefined) | -2.687% |  |
| CCNc1ncc2c(n1)CN(c1ccc(CC)cc1)C2=O |  | 62.15% |
| Nc1ncccc1C(=O)NCc1cccc(Cl)c1 |  | 10.41% |
| O=C(N1CCCC(n2cncn2)C1)C1(c2cccc(F)c2)CC1 (centres undefined) |  | -9.535% |
| CNc1ncc(C(=O)N2CCCC(Cc3ccccc3OC)C2)s1 (centres undefined) |  | 65.23% |
| Cc1cc(C)n(CC(=O)N2CC(C)OCC2(C)C)n1 (centres undefined) | 5.036% |  |
| Cc1c(-c2cc(C(F)(F)F)nc(N3CCC(N)CC3)n2)cnn1C |  | 84.58% |
| Cc1nc2cc(C3CCN(Cc4cccc(F)c4F)C3)nn2c(O)c1C.O=C(O)CC(O)(CC(=O)O)C(=O)O (centres undefined) |  | 49.65% |
| CCN(CC)CCNc1nc(C(C)C)nc2c(C)nn(CC)c12 |  | 58.79% |
| CCn1c(Nc2ccccc2OC)nc2c(C)nn(C)c2c1=O |  | -60.37% |

| SMILES | Percent Effect (50 µM) | Percent Effect (10 µM) |
| --- | --- | --- |
| N[C@@H]1CCC[C@@H](Oc2ccc(F)cc2Oc2ccccc2)[C@@H]1O |  | 2e-14% |
| CC(C)c1cc(NC(=O)c2ccncc2)[nH]n1 |  | 64.12% |
| CC(C)n1nc2c(cc1=O)CN(c1ncnc3sccc13)CC2 |  | 1.477% |
| O=C(CC1CCCC1)N1C[C@H](OCc2ccncc2)[C@H]2OCCC[C@H]21.O=C(O)C(F)(F)F |  | -2.876% |
| CN(CCC1CCCO1)Cc1ccc(N(C)C)nc1 (centres undefined) | 6.718% |  |
| CC(CCNC(=O)CCc1cccnc1)n1ccnc1 (centres undefined) | -1.131% |  |
| CC(C)[C@H](N)C(=O)N1CCC(C2CCOCC2)CC1 | 8.319% |  |
| CCn1nc(C)c2nc(C(C)C)nc(NCc3ccccn3)c21 |  | 23.92% |
| CCC(C)Oc1ccc(CNCCNC(C)=O)cc1Cl (centres undefined) |  | 19.61% |
| O=C(Cn1cc(Cl)cn1)N1CCCC(c2ccn[nH]2)C1 (centres undefined) |  | -16.77% |
| OCCNc1nccc(-c2c[nH]nc2-c2ccncc2)n1 |  | -1.451% |
| Cc1noc(C)c1S(=O)(=O)N1CC[S+]([O-])C(C)(C)C1 (centres undefined) | -20.3% |  |
| N#CCc1ccc(CO)cc1 | -0.5268% |  |
| Cn1ncc(C(=O)N2CCN(C(=O)c3ccco3)CC2)c1Cl |  | 75.62% |
| Cc1nn(C)c(C)c1CN(C)C(=O)c1cc(C(F)(F)F)n(C)n1 |  | 12.73% |
| COc1ccc(CNC(=O)CN)cc1 | -16.08% |  |
| COc1cc2cc(C(=O)NCCC(=O)O)n(C)c2c(OC)c1OC |  | 74.68% |
| Cn1nc2c(cc1=O)CN(c1ncnc3sccc13)CC2 |  | 80.8% |
| Nc1cc(-c2c[nH]nc2C2CCN(C(=O)C3CCCC3)C2)ccn1 (centres undefined) |  | 5.055% |
